Assay outcomes as filed in PubChem.
CCHFV vOTU inh = CCHFV vOTU protease inhibition; Pep-AMC fluorescence; AID 651958; 370,000 tested, 0.55% active; inhibition, % at 11.5 µM; in the data active = inhibition above about 30%; also: 0% = vehicle wells with enzyme and 100% = no enzyme wells
Mtb betalactam = beta-lactam sensitization of Mtb H37Rv | M. tuberculosis H37Rv growth with meropenem, percent inhibition | 330,000 tested, 0.27% active | inhibition, % at 25 µM | AID 434955; call rule not given here;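 also: growth measured after seven days incubation then overnight dye step; 0% = bacteria only wells and 100% = bacteria with antibiotic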
MazEF act = activators of E. coli MazEF toxin-antitoxin RNase; P0AE70; FAM/BHQ RNA-DNA oligo cleavage fluorescence, 5 h; activation, % at 20 µM; 350,000 tested, 0.32% active; in the data active = activation above about 50%
Target sequence (P0AE70 whole entry, looked up): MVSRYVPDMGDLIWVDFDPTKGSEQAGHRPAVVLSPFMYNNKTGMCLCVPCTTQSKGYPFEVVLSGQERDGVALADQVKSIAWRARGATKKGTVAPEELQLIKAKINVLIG
GDH-TPI counter-1 = counter-screen for M. tuberculosis FBA inhibitors: GDH-TPI coupled enzymes | GDH-TPI coupled enzyme counterscreen, NADH absorbance | inhibition, % at 4.8 µM | 360,000 tested, 1.2% active | AID 588335; in the data active = inhibition above about 30%;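 also: 0% = DMSO wells and 100% = wells lacking the enzyme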
Mtb FBA inh = inhibitors of M. tuberculosis fructose-bisphosphate aldolase. inhibition, % at 1 µM. P9WQA3. AID 588726. 360,000 tested, 2.3% active. purified M. tuberculosis FBA, fluorescence read-out;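 also: 0% = vehicle and 100% = reference inhibitor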
Target sequence (P9WQA3 whole entry, looked up): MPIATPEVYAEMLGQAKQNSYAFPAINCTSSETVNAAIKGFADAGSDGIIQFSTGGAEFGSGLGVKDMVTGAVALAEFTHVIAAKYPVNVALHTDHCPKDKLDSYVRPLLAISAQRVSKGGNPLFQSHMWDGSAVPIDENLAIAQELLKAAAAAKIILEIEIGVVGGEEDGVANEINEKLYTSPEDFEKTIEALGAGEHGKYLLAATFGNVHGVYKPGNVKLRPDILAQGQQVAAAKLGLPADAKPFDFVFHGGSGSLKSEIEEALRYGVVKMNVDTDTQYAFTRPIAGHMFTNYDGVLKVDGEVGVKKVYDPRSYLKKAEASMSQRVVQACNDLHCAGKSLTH
Mtb FBA confirm = confirmation of M. tuberculosis fructose-bisphosphate aldolase inhibitors; shares compounds with Mtb FBA inh; purified M. tuberculosis FBA, fluorescence read-out; inhibition, % at 1 µM; 5,600 tested, 78% active;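 also: 0% = vehicle wells and 100% = reference inhibitor wells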
GDH-TPI counter-2 = GDH-TPI inhibition counter-screen for FBA inhibitors | shares compounds with Mtb FBA inh | GDH-TPI coupled enzyme counterscreen, fluorescence | inhibition, % at 1 µM | 5,600 tested, 81% active | AID 652141; in the data active = inhibition above about 10%
GDH-TPI DR = counter-screen for M. tuberculosis FBA inhibitors: GDH-TPI dose response | shares compounds with Mtb FBA inh | GDH-TPI coupled enzyme assay, fluorescence, artifact counterscreen | IC50, µM | 170 tested, 79% active; call rule not given here
Active calls of the source: *; nt = no result shown; + = active, no number. An excerpt weighted towards active compounds, which were near 4% of everything screened. Rule as the data show it, unless noted: active = inhibition above about 27%; inactive = the rest.

SMILES	CCHFV vOTU inh	Mtb betalactam	MazEF act	GDH-TPI counter-1	Mtb FBA inh	Mtb FBA confirm	GDH-TPI counter-2	others
O=C(Oc1ccc2c3c(c(=O)oc2c1)CCCC3)c1cccs1	-68.4	86.3	-4.9	6.6	81.6*	+	+
CCOc1cccc(-c2cc(NCCc3ccccn3)n3nccc3n2)c1	-27.1	nt	nt	7.1	35.0*	87.1*	71.5*
CCOC(=O)[C@]12CCCCC/C=C\1N(Cc1ccc(OC)cc1)C(=O)[C@H]2CC(=O)NCC12CC3CC(CC(C3)C1)C2	12.4	nt	nt	nt	nt	nt	nt
C=CCOc1c2ccc(C(=O)NCc3ccc(C)cc3)cc2nn1C	-19.6	-4.7	12.0	-10.0	12.5	nt	nt
O=c1oc(-c2ccccc2)cc2ccccc12	-14.3	nt	nt	11.1	43.9*	71.2*	47.4*
CCOC(=O)C(C)Oc1ccc2c(CC)cc(=O)oc2c1C (stereo not given)	3.2	96.8	3.5	2.0	31.3*	74.3*	72.0*
COc1cccc(N2CCN(CC(=O)NCc3c(F)cccc3F)CC2)c1	-1.7	nt	nt	nt	nt	nt	nt
CC1CC1C(=O)N1CCC(Oc2cccnc2)CC1 (stereo not given)	2.9	nt	nt	nt	nt	nt	nt
CN1CCN(c2ccc3c(c2)Oc2ccccc2CN(Cc2cn(Cc4cccc(C(F)(F)F)c4)nn2)S3(=O)=O)CC1	4.8	nt	nt	nt	nt	nt	nt
CCOC(=O)[C@]12CCCC=C1N(Cc1ccc(Cl)cc1Cl)C(=O)[C@H](CC(=O)NCCCCc1ccccc1)C2	20.0	nt	nt	nt	nt	nt	nt
O=C(Nc1ccc(F)cc1)c1ccc2snnc2c1	3.1	-2.5	0.1	5.3	45.6*	121.5*	114.2*
CCC(CO)NC(=O)C1C=C2c3cccc4[nH]cc(c34)CC2N(C)C1 (stereo not given)	-12.4	-2.4	-5.1	9.8	82.9*	+	+
COc1ccc(CCn2c(=N)c(C(=O)NCC3CCCO3)cc3c(=O)n4ccccc4nc32)cc1 (stereo not given)	6.7	8.1	3.3	11.8	8.9	nt	nt
CC(C)n1ncc2c(C(=O)NCCc3ccc(S(N)(=O)=O)cc3)cc(C3CC3)nc21	-15.1	nt	-10.4	-1.7	28.3*	+	+
COc1ccc(CC(N)c2csc(NC(=O)NCc3ccccc3)n2)cc1 (stereo not given)	7.5	nt	nt	8.8	3.6	nt	nt
COCCn1cnc2c1c(=O)n(CC(=O)OCC(=O)NCC(F)(F)F)c(=O)n2Cc1ccccc1	-2.2	2.7	-0.2	3.6	2.3	nt	nt
Oc1ccc(-c2nccs2)cc1	-22.2	nt	-19.9	18.4	47.4*	108.3*	86.2*
CCOC(=O)c1nc2cc3n(c(C)c-2c1C)C(C)C(C)=C3C (stereo not given)	-17.5	-8.8	10.7	2.6	36.9*	63.5*	50.0*
Cn1c(=O)c2cc(NC(=S)NCc3ccccc3F)ccc2n1C	-106.8	nt	nt	8.2	57.1*	17.8	11.8*
CCOC(=O)c1cc(-c2ccc(OC)cc2)nc2c1c(C)nn2CCC#N	-20.6	8.7	-8.1	31.4*	31.3*	76.3*	59.9*
COc1ccc2oc(C(=O)NN3C(C)CCCC3C)c(C)c2c1 (stereo not given)	0.8	-16.3	2.1	-2.5	0.8	nt	nt
COC(=O)C1=CC(=O)C=C(OC)[C@@]12Oc1cc(C)cc(OC)c1C2=O	0.3	nt	nt	nt	nt	nt	nt
COc1cccc(/C=C/C(=O)OCC(=O)NC2CCCC2)c1	12.6	nt	1.7	8.8	20.2	nt	nt
O=S1(=O)c2ccc(Br)cc2OC[C@@H](Cc2ccccc2)N1Cc1cn(CCC2OCCCO2)nn1	-8.2	nt	nt	nt	nt	nt	nt
COc1ccc(N2CCCN(CC(=O)Nc3ccccc3C)CC2)cc1	-6.7	nt	nt	nt	nt	nt	nt
SMILES	CCHFV vOTU inh	Mtb betalactam	MazEF act	GDH-TPI counter-1	Mtb FBA inh	Mtb FBA confirm	GDH-TPI counter-2	others
Cc1cc(S(=O)(=O)NCc2ccc3c(c2)OCO3)ccc1F	-8.8	-13.0	1.0	6.6	87.3*	74.2*	96.4*
O=C(N/N=C/c1ccncc1)c1sc2ccccc2c1Cl	-0.9	99.6	-6.7	22.8	-0.3	nt	nt
O=C(O)C1CCN(C(=O)CSc2nnc(-c3ccccc3)o2)CC1	-6.5	-4.2	0.7	6.6	27.6*	71.2*	53.1*
N#Cc1ccc(Cn2ccc3ccc(-c4ccc5ccn(C(=O)c6ccccc6)c5c4)cc32)cc1	1.6	nt	nt	nt	nt	nt	nt
O=S1(=O)CCN2C=C(Br)C=C(Br)C2=N1	-22.5	-13.0	-1.2	29.6	28.5*	133.1*	104.9*
CCCn1nc2cc(C(=O)NCc3ccccc3OC)ccc2c1OCC	-36.9	-6.0	8.9	15.7	42.4*	-2.3	-3.7
c1ccc2nc(-c3nc4ccccc4o3)ccc2c1	-27.6	nt	-7.4	19.5	69.2*	117.9*	104.4*
Fc1ccccc1/C=N/n1cc(-c2ccccc2)[nH]c1=S	-5.9	-4.3	-1.1	-2.0	51.0*	136.7*	127.2*
COc1ccc(CNC(=O)COc2cc3c(c4oc(=O)cc(C)c24)CCC(C)(C)O3)cc1	-25.4	1.6	0.7	21.6	43.3*	+	170.9*
COc1ccccc1N(C(=O)c1snc(C(N)=O)c1N)C(C(=O)NCc1ccccc1)c1ccc(O)cc1 (stereo not given)	-24.1	nt	4.5	2.2	18.4	nt	nt
O=C(N/N=C/c1cccc(Br)c1)c1ccc(Cn2cc(Br)cn2)o1	-10.9	nt	-4.9	6.3	-0.4	nt	nt
COCCCN1C(=O)[C@H](CC(=O)NCC2CCCCC2)[C@]2(C(=O)OC)CCCCC=C12	-0.7	nt	nt	nt	nt	nt	nt
Nc1ncccc1C(=O)OCC(=O)NC1CCCCCC1	-18.9	9.6	-14.9	10.9	32.8*	55.7*	42.7*
Cc1cc(NC(=O)c2cc(F)c(F)cc2Cl)no1	-8.9	0.4	2.8	-4.8	-3.1	nt	nt
CCC[C@@H](/C=C/C(=O)OC(C)(C)C)Sc1ccc(C(C)(C)C)cc1	1.8	nt	nt	nt	nt	nt	nt
Nc1cc(Cl)ccc1C(=O)OCC(=O)N1CCOCC1	-62.8	3.5	-2.3	9.1	44.0*	63.5*	53.2*
CCCc1cc(=O)oc2cc(OCC(=O)N3CC[C@@]4(O)CCCC[C@H]4C3)ccc12	-4.2	nt	nt	11.8	24.3	nt	nt
COc1ccc(OC)c(/C=N/NC(=O)CC2C(=O)NN=C2C)c1 (stereo not given)	-89.5	-18.9	2.6	15.2	68.2*	41.6*	37.7*
COc1ccc(OC)c(/C=N/NC(=O)CCc2ccc(O)c(O)c2)c1	-62.1	-3.3	-6.1	4.5	42.6*	126.8*	98.5*
CSc1ccc(/C=C/C(=O)OCC(=O)NC2CCCC2)cc1	-60.8	nt	3.9	41.1*	61.3*	+	+
